Molecules are shown by their SMILES. Where “and” joins values, the source holds several entries; their conditions need not be identical. Equal values may be shown once. Inconclusive results are not listed. Some compounds were tested as several samples or in several runs, with calls that do not always agree. Calls of active or inactive are those of the source. Unless noted, calls follow the shape of the dose curve; as a rule, active = well fitted curve in the direction sought with a large enough effect in the repeat runs; inconclusive = weak or mixed curves; inactive = no such curve, though single readings can be large; an effect the other way counts as inactive or inconclusive. Positions of bridges follow the written chain, without caps; N, C: chain ends. Non-standard residues stand in square brackets, D forms with d. Residues, ends and D or L forms follow the SMILES beside them. *: point of attachment. Dab(CH2SO3H) = N[C@@H](CCNCS(=O)(=O)O)C(=O)O; X3 = CC[C@@H](C)CCCCC(=O)*; Dab = NCC[C@H](N)C(=O)O

The nature of assay [1]: qHTS assay to identify small molecule antagonists of the glucocorticoid receptor (GR) signaling pathway - cell viability counter screen (AID 720693; also: nearly all actives have a fitted effect of over 55% in size; also: potency is read from the fitted curve at half-maximal effect). (In general: In qHTS, concentration-response curves come from the screen itself.)
A short description of assay [2]: qHTS assay for identifying genotoxic compounds that show differential cytotoxicity against isogenic chicken DT40 cell lines with known DNA damage response pathways - wild type cell line (AID 743012). Also: nearly all actives have a fitted effect of over 60% in size. Also: potency is read from the fitted curve at half-maximal effect. The gist of the method:
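Cytotoxicity in repair-proficient parental chicken DT40 cells serves as the comparator for Rad54/Ku70- and Rev3-deficient lines. Cells were exposed to compounds for 40 h at 37 C/5% CO2, and ATP-based luminescence (CellTiter-Glo) measured viability.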

The nature of assay [3]: qHTS assay for identifying genotoxic compounds that show differential cytotoxicity against isogenic chicken DT40 cell lines with known DNA damage response pathways - Rev3 mutant cell line (AID 743014). Also: nearly all actives have a fitted effect of over 55% in size. Also: potency is read from the fitted curve at half-maximal effect.
The nature of assay [4]: qHTS assay for identifying genotoxic compounds that show differential cytotoxicity against isogenic chicken DT40 cell lines with known DNA damage response pathways - Rad54/Ku70 mutant cell line (AID 743015). Also: nearly all actives have a fitted effect of over 60% in size. Also: potency is read from the fitted curve at half-maximal effect.
For assay [5], the target named is Androgen receptor (Homo sapiens) (UniProt P10275). Nature of the assay: qHTS assay to identify small molecule antagonists of the androgen receptor (AR) signaling pathway (AID 743035; active = well fitted inhibition curve with a large enough effect in the signal ratio in the repeat runs, not every such curve was filed as active; the % refers to the signal ratio; also: potency is read from the fitted curve at half-maximal effect). In outline: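 Steps: seed AR-UAS-bla GripTite HEK293 cells, incubate 4 h at 37C; pin in test compound, then add agonist R1881; incubate 16 h at 37C; add LiveBLAzer B/G FRET substrate, 2 h at room temperature; read fluorescence.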
Sequence of Androgen receptor (Homo sapiens) (P10275 whole entry, looked up): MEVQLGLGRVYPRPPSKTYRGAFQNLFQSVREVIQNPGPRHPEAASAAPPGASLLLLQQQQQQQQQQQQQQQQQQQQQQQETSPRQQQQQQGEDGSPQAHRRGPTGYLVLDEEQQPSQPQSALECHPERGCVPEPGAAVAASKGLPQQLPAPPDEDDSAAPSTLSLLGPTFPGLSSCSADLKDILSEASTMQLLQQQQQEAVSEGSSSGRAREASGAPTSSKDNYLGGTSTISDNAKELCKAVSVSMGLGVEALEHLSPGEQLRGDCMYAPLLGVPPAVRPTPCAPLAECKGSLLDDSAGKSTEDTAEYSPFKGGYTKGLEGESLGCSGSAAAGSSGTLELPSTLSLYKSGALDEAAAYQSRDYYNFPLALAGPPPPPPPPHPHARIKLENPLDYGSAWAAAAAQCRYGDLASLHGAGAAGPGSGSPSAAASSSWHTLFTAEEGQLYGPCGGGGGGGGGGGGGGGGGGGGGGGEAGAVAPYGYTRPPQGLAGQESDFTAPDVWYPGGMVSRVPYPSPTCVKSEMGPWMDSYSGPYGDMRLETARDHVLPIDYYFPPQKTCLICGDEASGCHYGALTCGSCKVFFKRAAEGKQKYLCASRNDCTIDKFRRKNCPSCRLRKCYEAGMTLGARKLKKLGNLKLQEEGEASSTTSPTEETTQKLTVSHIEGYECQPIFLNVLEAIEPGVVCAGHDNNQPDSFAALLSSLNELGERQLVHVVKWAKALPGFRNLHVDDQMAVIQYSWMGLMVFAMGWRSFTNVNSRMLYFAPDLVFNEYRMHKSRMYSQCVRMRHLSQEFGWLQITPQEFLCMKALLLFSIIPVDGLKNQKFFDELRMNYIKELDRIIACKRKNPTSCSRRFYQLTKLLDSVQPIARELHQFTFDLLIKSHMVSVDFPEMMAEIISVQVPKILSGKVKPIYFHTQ

Assay [6] is described as follows: qHTS assay to identify small molecule antagonists of the androgen receptor (AR) signaling pathway using the MDA cell line - cell viability counter screen (AID 743041; also: nearly all actives have a fitted effect of over 45% in size; also: potency is read from the fitted curve at half-maximal effect). The gist of the method:
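qHTS viability read-out; MDA-kb2 AR-luc; R1881-stimulated; 16 h exposure at 37C, 0% CO2; CellTiter-Fluor, 30 min; fluorescence intensity.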

Assay [7] concerns the target Androgen receptor (Homo sapiens) (UniProt P10275). The assay is described as follows: qHTS assay to identify small molecule antagonists of the androgen receptor (AR) signaling pathway using the MDA cell line (AID 743042; also: nearly all actives have a fitted effect of over 55% in size; also: potency is read from the fitted curve at half-maximal effect). The gist of the method: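 MDA-kb2 cells (human breast carcinoma, stably carrying an MMTV-luciferase reporter responsive to AR and GR) were plated at 3,000 cells/well and preincubated 5 hr at 37C, then given compound plus R1881 agonist for 16 h. ONE-Glo luminescence was read.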

The target is the same in assay [8]. The assay is described as follows: qHTS assay to identify small molecule agonists of the androgen receptor (AR) signaling pathway (AID 743036; active = well fitted activation curve with a large enough effect in the signal ratio in the repeat runs, with a control signal flat, not every such curve was filed as active; the % refers to the signal ratio). In outline: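 Fluorescence from a beta-lactamase FRET substrate served as read-out in AR-UAS-bla GripTite HEK293 cells. Cells were treated with DMSO-dissolved compounds for 16 h at 37C, then with LiveBLAzer B/G substrate for 2 h at room temperature.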

The nature of assay [9]: qHTS assay to identify small molecule antagonists of the androgen receptor (AR) signaling pathway - cell viability counter screen (AID 743033; also: nearly all actives have a fitted effect of over 45% in size; also: potency is read from the fitted curve at half-maximal effect).
Assay [10] concerns the target Androgen receptor (Homo sapiens) (UniProt P10275). Nature of the assay: qHTS assay to identify small molecule agonists of the androgen receptor (AR) signaling pathway using the MDA cell line (AID 743040; also: nearly all actives have a fitted effect of over 20% in size). In outline:
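Agonist activity is measured as luciferase luminescence in human MDA-kb2 cells whose MMTV reporter responds to both AR and GR. Compounds in DMSO incubate 16 h at 37C, 0% CO2, and ONE-Glo is read after 30 min.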

On to `CCCCCCCCCCCCCCCCCCNC(=O)OC1CCN(C(=O)OC[C@H](COC(=O)N(Cc2cccc[n+]2CC)C(=O)c2ccccc2OC)OC)CC1`, for which the Potency in assay [1] is 16.9 µM (active); in [2] it was 5.31 µM (active); in assay [3] it was 6.68 µM (active); in [4], 5.96 µM (active); in assay [5] it was 10.7 µM (active); in assay [6], 23.7 µM (active). The Potency in assay [7] is 13.3 µM (active).
For the molecule `CC[C@@H](C)CCCCC(=O)N[C@@H](CCNCS(=O)(=O)O)C(=O)N[C@H](C(=O)N[C@@H](CCNCS(=O)(=O)O)C(=O)N[C@H]1CCNC(=O)[C@H]([C@@H](C)O)NC(=O)[C@H](CCNCS(=O)(=O)O)NC(=O)[C@H](CCNCS(=O)(=O)O)NC(=O)[C@H](CC(C)C)NC(=O)[C@@H](CC(C)C)NC(=O)[C@H](CCNCS(=O)(=O)O)NC1=O)[C@@H](C)O` (X3-[Dab(CH2SO3H)]T[Dab(CH2SO3H)][Dab][Dab(CH2SO3H)][dL]L[Dab(CH2SO3H)][Dab(CH2SO3H)]T; lactam 4-C), the Potency result in [1], in assay [8], in assay [6] and in assay [7] was “inactive” in each case. In addition, the results for the Potency in [2], in assay [3] and in [4] were 23.7 µM (active), 23.7 µM (active) and 18.8 µM (active), respectively.
On to `CO/N=C(\C(=O)N[C@@H]1C(=O)N2C(C(=O)[O-])=C(C[n+]3ccc(N)n3CCO)CS[C@H]12)c1csc(N)n1`, for which the Potency result in assay [1], in [2], in assay [3], in assay [4], in assay [9] and in assay [6] was “inactive” each time.
On to `CN(C)CCOc1ccc(/C(=C(/CCCl)c2ccccc2)c2ccccc2)cc1`, for which the Potency entry in assay [1] and in [6] was “inactive” throughout. Also, the Potency is 11.9 µM (active) and 5.1 µM (active) in assay [2]; 2.66 µM (active) and 1.44 µM (active) in [3]; 9.44 µM (active) and 2.03 µM (active) in assay [4]; 16.3 µM (active) in assay [9]; “inactive and 57.2 µM (active)” in assay [7].
Take `CC(C)c1ccc2sc3ccccc3c(=O)c2c1`: the Potency entry in [1] and in assay [6] was “inactive” each time. Also, the values for the Potency in assay [2], in [3] and in assay [4] were 48.6 µM (active), 54.5 µM (active) and 54.5 µM (active), respectively.
For `CN(C[C@@H](CC[N+]12CCC(C3CCCCC3)(CC1)CC2)c1ccc(Cl)c(Cl)c1)C(=O)c1cc(C(F)(F)F)cc(C(F)(F)F)c1`, the Potency in [1] is 17.4 µM (active); in assay [2] it was 6.86 µM (active); in assay [3], 9.69 µM (active); in assay [4] it was 8.63 µM (active); in assay [9] it was 19.5 µM (active); in [6] it was 61.1 µM (active). Besides, in assay [7], the Potency was 54.5 µM (active).
In the case of `O=C1c2ccccc2-c2n[nH]c3cccc1c23`, the Potency result in assay [1], in assay [9] and in assay [7] was “inactive” each time. Moreover, the Potency in assay [2] is 9.44 µM (active); in assay [3] it was 11.9 µM (active); in assay [4] it was 9.44 µM (active).
For the molecule `N#Cc1nc(Cl)c(Cl)c(Cl)c1Cl`, the Potency in [1] was 19.5 µM (active); in [2], 1.54 µM (active); in assay [3], 1.72 µM (active); in assay [4], 1.54 µM (active); in [9], 9.77 µM (active); in [6], 30.6 µM (active). Besides, the Potency in assay [7] was 6.86 µM (active).
Take `C[C@H](Cc1ccc(O)c(O)c1)[C@@H](C)Cc1ccc(O)c(O)c1`: the Potency entry in assay [1], in [9] and in [6] was “inactive” in each case. Besides, the Potency in assay [2] is 10.6 µM (active); in assay [3], 23.7 µM (active); in assay [4], 10.6 µM (active).
For the molecule `CC[C@H](C)C(=O)O[C@H]1CCC=C2C=C[C@H](C)[C@H](CC[C@@H]3C[C@@H](O)CC(=O)O3)[C@H]21`, the Potency result in assay [1], in assay [8], in assay [6] and in [7] was “inactive” each time. In addition, the Potency in [2] was 2.98 µM (active); in [3] it was 2.37 µM (active); in assay [4], 11.9 µM (active); in [5], 15.1 µM (active).
For the molecule `C[S+](CC[C@H](N)C(=O)O)C[C@H]1O[C@@H](n2cnc3c(N)ncnc32)[C@H](O)[C@@H]1O` (some centres not stated), the Potency entry in [1], in [2], in assay [3], in assay [4], in assay [9] and in [6] was “inactive” each time.
On to `CC1CCCC(C)N1NC(=O)c1ccc(Cl)c(S(N)(=O)=O)c1` (configuration not stated), for which the Potency result in [1], in [2], in [3], in assay [4], in [9] and in [6] was “inactive” each time.
For the molecule `O=P(O)(O)C(O)(Cn1ccnc1)P(=O)(O)O`, the Potency entry in assay [1], in assay [2], in assay [3], in assay [4], in assay [9] and in [6] was “inactive” throughout.
Consider `O=P(O)(O)OP(=O)(O)OP(=O)(O)O`, for which the Potency entry in assay [1], in [2], in assay [3], in [4], in assay [5] and in assay [10] was “inactive” each time. Also, the Potency result in [6] and in assay [7] was “inactive” each time.
Regarding `CCC(NC(C)C)C(O)c1ccc(O)c(O)c1` (configuration not stated), the Potency result in assay [1], in [2], in assay [3], in [4], in assay [9] and in [6] was “inactive” in each case.
Regarding `Cc1cc(N)c2ccccc2[n+]1CCCCCCCCCC[n+]1c(C)cc(N)c2ccccc21`, in assay [1], the Potency result was “inactive”. The Potency in [2] was 2.54 µM (active); in [3] it was 2.54 µM (active); in assay [4], 2.85 µM (active); in assay [6] it was 7.49 µM (active).
`CCN(CC)C(=O)c1cccnc1`: the Potency result in assay [1], in assay [2], in [3], in [4], in assay [9] and in [6] was “inactive” each time.
In the case of `CC(C)c1ncc([N+](=O)[O-])n1C`, the Potency entry in assay [1], in [2], in [3], in [4], in assay [5] and in assay [10] was “inactive” each time. The Potency result in [6] and in assay [7] was “inactive” throughout.
For `CC(CNC(=O)c1cccnc1)NC(=O)c1cccnc1` (configuration not stated), the Potency entry in assay [1], in assay [2], in assay [4], in [9] and in assay [6] was “inactive” in each case.
On to `CCCCCN=C(N)N/N=C/c1c[nH]c2ccc(OC)cc12`, for which the Potency result in [1], in assay [2], in [3], in assay [9] and in assay [6] was “inactive” in each case.

For the origin of these results see PubChem BioAssay (Tox21).
